KCNQ2 enhance = potentiators of rat KCNQ2 potassium channel; O88943; CHO-K1 KCNQ2, FluxOR thallium flux fluorescence; active compounds read high; B-score at 10 µM; 310,000 compounds, 0.54% hits;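 active means fluorescence ratio B-score at least 3 SD of library B-scores, with initial fluorescence B-score within 3 of them, cut at about 5.3 in these data; same plate scores as AID 2156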;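 further: B-score of peak minus minimum over baseline fluorescence ratio after K+ and Tl+ stimulus; positive B-score means potentiation of KCNQ2 with more thallium influx and brighter signal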
KCNQ2 inh = KCNQ2 (rat) channel inhibition | O88943 | CHO-K1 KCNQ2, FluxOR thallium flux, 20 min; active compounds read low | B-score at 10 µM | 310,000 compounds, 1.1% hits;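 active means fluorescence ratio B-score at most minus 3 library SDs, with starting brightness B-score within 2 library SDs, cut at about -5.5 in these data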
Starred values were filed as active, the others as inactive; i = inactive; . = no result shown; ! = repeats disagree. Compounds with a hit are over-represented: about 1.6% of the library has one in this group of screens.

SMILES | KCNQ2 enhance | KCNQ2 inh
CCOc1ccc(NC(C)c2cc(Cl)ccc2O)cc1 (configuration not stated) | 4.5 | i
OCCN1CCN(CC(O)COc2ccc(C34CC5CC(CC(C5)C3)C4)cc2)CC1 (configuration not stated) | -7.1 | -7.1*
COc1ccccc1C(=O)NC(=S)NNC(=O)c1sc2ccccc2c1Cl | 23* | i
CC1CC(C)CN(C(=O)C(Cc2ccccc2)n2cccc2)C1 (configuration not stated) | -6.5 | -6.5*
Cc1ccc(C(=O)O/N=C2\CC3CCC2(C)C3(C)C)cc1 (configuration not stated) | . | i
COc1ccc(CCNC(C(=O)Nc2cc(C)cc(C)c2)c2ccccc2)cc1 (configuration not stated) | -8.1 | -8.1*
COc1ccc(Cl)cc1Nc1ncnc2sc(C)c(S(=O)(=O)N3CCC(C)CC3)c12 | -6.7 | -6.7*
O=C(Nc1ccccc1C(=O)Nc1ccc(Br)cn1)c1cccc([N+](=O)[O-])c1 | 1.1 | i
O=C(NCc1ccccc1Cl)c1cc2c(s1)CS(=O)(=O)C2 | . | i
COCc1cc(=O)[nH]c(Cc2c(Cl)cccc2Cl)n1 | 0.02 | i
Cc1ccc(O)c(CNc2ccc(S(=O)(=O)Nc3nccs3)cc2)c1 | . | i
CCN(CC)C(=O)CN1CCC(c2nc3cc(C)c(C)cc3[nH]2)CC1 | . | i
COCCNC(=O)c1cccc(OC2CCN(Cc3ccc(OC(F)F)cc3)CC2)c1 | 1 | i
CCOC(=O)c1ccc(Nc2ncnc3ccc(C)cc23)cc1 | 0.62 | i
Cc1ccc(S(=O)(=O)c2ccc(C)cc2)cc1 | 0.96 | i
CN(Cc1ccccc1)Cc1c(F)cccc1F | 6.6* | i
COc1cc2c(C(=O)N3CCN(C)CC3)c(C)n(-c3ccccc3)c2cc1Br | . | i
O=C(O)CN1C(=O)C(=O)N(Cc2ccccc2F)C1=O | 0.01 | i
COCCNC(=O)Cn1c(=O)n(CCCC(=O)NCc2ccc3c(c2)OCO3)c(=O)c2sccc21 | . | i
CC1=NN(Cc2c(C)nn(Cc3ccccc3)c2C)C(C)(C)C1 | 0.12 | i
CCC(C)c1ccc(N(C(=O)c2ccco2)C(C(=O)NC2CCCC2)c2cccnc2)cc1 (configuration not stated) | . | i
CN(CCOc1ccccc1)CC(=O)Nc1cccc(Br)c1 | -6.3 | -6.3*
COc1ccccc1-c1nc(C(=O)NCC2CCCO2)cc2c1[nH]c1ccccc12 (configuration not stated) | . | i
COC(=O)c1ccc(/C=N/N2CCN(Cc3ccc(C)cc3C)CC2)cc1 | -7.8 | -7.8*
CC(C)N(C(=O)CSc1nc(Cc2ccccc2)nc2ccccc12)C(C)C | -6.3 | -6.3*
SMILES | KCNQ2 enhance | KCNQ2 inh
O=S(=O)(Cc1nnnn1-c1ccccc1)c1ccc(Cl)cc1 | . | i
CCOc1cc(/C=N/NC(=O)c2cccnc2)cc(Br)c1OCC(N)=O | 0.02 | i
Cc1ccc(CNC(=O)c2cn(C3CCCCC3)c(=O)c3c2c2ccccc2n3C)o1 | . | i
Cc1ccccc1-c1nnc(SCC(=O)N2CCCC2)o1 | . | i
Cc1ccc(N2C(=O)CC(N3CCN(c4ccccn4)CC3)C2=O)cc1 (configuration not stated) | . | i
COc1cc(C(=O)N(C)CC(=O)Nc2cccc(F)c2)ccc1OCc1ccccc1 | 0.5 | i
CC(C)C[C@H](NC(=O)OC(C)(C)C)c1nnc(SCc2cccc(F)c2)o1 | -7.5 | -7.5*
CC(C)(C)OC(=O)N1CCC(c2cc(=O)n3[nH]cc(C(=O)Nc4ccc(F)c(Cl)c4)c3n2)CC1 | 2.5 | i
O=C(COc1cc(O)c2c(=O)cc(-c3ccccc3)oc2c1)c1ccccc1 | -5.9 | -5.9*
COC(=O)C1=C(C)NC(C)=C(C(=O)O[C@@H]2CCCN(Cc3ccccc3)C2)[C@@H]1c1cccc([N+](=O)[O-])c1 | -5.8 | -5.8*
CC(C)CCNC(=S)Nc1ccc([N+](=O)[O-])cc1 | 14* | i
CCc1nc(N2CCN(Cc3ccc4c(c3)OCO4)CC2)c2oc3ccccc3c2n1 | -6.5 | -6.5*
COc1ccc(C(=O)CC(=O)C(=O)Nc2ccc(Cl)cc2)cc1 | . | i
O=C(CSc1nc2ccccc2s1)N1c2ccccc2Sc2ccc(Cl)cc21 | . | i
CCN1CCN(C(=O)CCn2c(=O)c3cccn3c3cccnc32)CC1 | 0.55 | i
